In PubChem BioAssay (NCI):
Where “and” joins values, the source holds several entries; their conditions need not be identical. Equal values may be shown once. Compounds without any hit were thinned out: in the full panel of roughly 83,000, 20% have a hit.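 Single-dose data. Exposure time 48 hours. Values below 10 considered active.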 A structure can be active in one record and inactive in another. Calls of active or inactive are those of the source.

Tests used:
Experiment in all cases: NCI-60 one-dose screen, 48 h (100 = growth as untreated, 0 = no growth, -100 = all killed)
NCI-H23 lung = conditions: 10 µM
NCI-H226 lung = conditions: 10 µM
HOP-62 NSCLC = conditions: 10 µM
NCI-H460 lung = conditions: 10 µM
HOP-92 NSCLC = conditions: 10 µM
NCI-H522 lung = conditions: 10 µM unless noted
786-0 renal = conditions: 10 µM
COLO 205 colon = conditions: 10 µM
DU-145 prostate = conditions: 10 µM unless noted
K-562 leukemia = conditions: 10 µM
MALME-3M melanoma = conditions: 10 µM
MDA-MB-231 breast = conditions: 10 µM
RXF 393 renal = conditions: 10 µM unless noted
SF-268 CNS = conditions: 10 µM
SF-295 CNS = conditions: 10 µM
SF-539 CNS = conditions: 10 µM
UACC-257 melanoma = conditions: 10 µM
NCI-H322M lung = conditions: 10 µM
A549/ATCC NSCLC = conditions: 10 µM

Measured: growth

Cc1cc(NS(=O)(=O)c2ccc(N=Nc3cc(N=Nc4ccc(S(=O)(=O)Nc5cc(C)nc(C)n5)cc4)c4c(NC(=O)C(Cl)Cl)cccc4c3OC(=O)C(Cl)Cl)cc2)nc(C)n1 (tested in a mixture with another compound)
86.1% (inactive) and 3.96% (active): NCI-H522 lung
inactive: NCI-H23 lung 107% | NCI-H226 lung 94.6% and 96.1% | HOP-62 NSCLC 102% and 103% | NCI-H460 lung 109% and 103% | HOP-92 NSCLC 99% and 120% | 786-0 renal 111% and 115% | COLO 205 colon 109% and 113% | DU-145 prostate 118% and 110% | K-562 leukemia 108% and 117% | MALME-3M melanoma 101% and 94% | MDA-MB-231 breast 81.8% and 68.1% | RXF 393 renal 110% and 93% | SF-268 CNS 108% and 115% | SF-295 CNS 86.2% | SF-539 CNS 99.3% and 108% | UACC-257 melanoma 101% and 92.8%

NNc1c2ccccc2nc2ccccc12
inactive: NCI-H23 lung 47.4% | NCI-H226 lung 48.5% | NCI-H322M lung 75.9% | HOP-62 NSCLC 64.6% | NCI-H460 lung 10% | HOP-92 NSCLC 88.1% | 786-0 renal 34.2% | COLO 205 colon 67.6% | DU-145 prostate 66% | K-562 leukemia 49.2% | MALME-3M melanoma 62.5% | MDA-MB-231 breast 65.2% | RXF 393 renal 72.8% | SF-268 CNS 50.1% | SF-539 CNS 42.8% | UACC-257 melanoma 34.9%

CC[N+](CC)=c1ccc2nc3c(cc(N)c4ccccc43)oc-2c1
active: NCI-H23 lung -41.8% | NCI-H226 lung -48% | NCI-H322M lung -46.5% | HOP-62 NSCLC -69% | NCI-H460 lung -57.4% | HOP-92 NSCLC -60.3% | A549/ATCC NSCLC -19.4% | 786-0 renal -79% | COLO 205 colon -44.4% | DU-145 prostate -60% | K-562 leukemia 1.13% | MALME-3M melanoma -60.9% | MDA-MB-231 breast -71.5% | RXF 393 renal -23.7% | SF-268 CNS -54% | SF-295 CNS -83% | SF-539 CNS -79.7% | UACC-257 melanoma -70.2%

CCCCCCCCCCCC[N+](C)(C)Cc1ccccc1
inactive: NCI-H23 lung 23.8% | NCI-H226 lung 55% | HOP-62 NSCLC 28% | NCI-H460 lung 71.9% | A549/ATCC NSCLC 70.9% | 786-0 renal 28.1% | COLO 205 colon 15.7% | DU-145 prostate 24.8% | MDA-MB-231 breast 25.3% | SF-295 CNS 46.3% | SF-539 CNS 53.6%
active: K-562 leukemia -5.13% | MALME-3M melanoma -19.2% | RXF 393 renal -38.7% | SF-268 CNS 8.3% | UACC-257 melanoma 2.24%

COC(=O)C1=COC(C)C2C[n+]3ccc4c([nH]c5ccccc54)c3CC12 (stereo unspecified)
inactive: NCI-H23 lung 103% and 88.6% | NCI-H226 lung 87.1% and 71.2% | HOP-62 NSCLC 94.7% and 88.3% | NCI-H460 lung 113% and 95.1% | HOP-92 NSCLC 92.2% and 75.9% | 786-0 renal 102% and 107% | COLO 205 colon 106% and 99.7% | DU-145 prostate 112% and 108% | K-562 leukemia 93.7% and 85.2% | MALME-3M melanoma 105% and 93.8% | MDA-MB-231 breast 101% and 73.2% | RXF 393 renal 112% | SF-268 CNS 99.1% and 96.2% | SF-295 CNS 102% and 90.8% | SF-539 CNS 105% | UACC-257 melanoma 106% and 95.1%

COC(=O)C1C(O)C(C)C(O)C(C)C=C(C)C2=C3C(=C(C)C(=O)c4c(O)c(c(C)c(OC(C)=O)c43)NC(=O)C(C)=C/C=C\C(C)C(O)C(C)C1O)OCO2 (stereo unspecified)
active: HOP-92 NSCLC -5.62%
inactive: NCI-H23 lung 107% | NCI-H226 lung 104% | NCI-H460 lung 114% | NCI-H522 lung 75.3% | 786-0 renal 101% | COLO 205 colon 125% | DU-145 prostate 115% | K-562 leukemia 127% | MALME-3M melanoma 126% | MDA-MB-231 breast 105% | RXF 393 renal 125% | SF-268 CNS 112% | SF-295 CNS 108% | SF-539 CNS 110% | UACC-257 melanoma 118%

CCN1/C(=C/C=C/C=C/c2sc3ccccc3[n+]2CC)Sc2ccccc21
inactive: NCI-H226 lung 11.8%
active: NCI-H23 lung -22.8% | HOP-62 NSCLC -29% | NCI-H460 lung -69.7% | HOP-92 NSCLC -28.3% | 786-0 renal -57.6% | COLO 205 colon -87.7% | DU-145 prostate -17.2% | K-562 leukemia -46.4% | MALME-3M melanoma -32.8% | MDA-MB-231 breast 8.54% | RXF 393 renal -64.4% | SF-268 CNS -75.4% | SF-295 CNS -23.8% | SF-539 CNS -57% | UACC-257 melanoma -57.7%

CCCCCCCCCCSC(=N)N
inactive: NCI-H23 lung 87.4% | NCI-H226 lung 99.7% | HOP-62 NSCLC 68% | NCI-H460 lung 23.8% | HOP-92 NSCLC 21.6% | 786-0 renal 51% | DU-145 prostate 79.9% | K-562 leukemia 11.1% | MALME-3M melanoma 81.3% | MDA-MB-231 breast 13% | RXF 393 renal 46.1% | SF-268 CNS 73.9% | SF-295 CNS 56.4% | SF-539 CNS 68.4% | UACC-257 melanoma 29.8%
active: COLO 205 colon -84%

CCCCCCCCCCCCCCCCCCOCC(COP(=O)([O-])OCC[N+](C)(C)C)OC (stereo unspecified)
inactive: NCI-H23 lung 89.1% | NCI-H226 lung 93.9% | HOP-62 NSCLC 44% | NCI-H460 lung 46.4% | HOP-92 NSCLC 59.9% | 786-0 renal 87.6% | DU-145 prostate 129% | K-562 leukemia 104% | MALME-3M melanoma 80.7% | MDA-MB-231 breast 74.4% | RXF 393 renal 47.2% | SF-268 CNS 79.6% | SF-295 CNS 89.9% | SF-539 CNS 88.8% | UACC-257 melanoma 95%
active: COLO 205 colon 2.62%

N=S(c1ccccc1[N+](=O)[O-])c1ccccc1[N+](=O)[O-]
inactive: NCI-H23 lung 83.9% | NCI-H226 lung 52.7% | HOP-62 NSCLC 124% | NCI-H460 lung 104% | 786-0 renal 39.7% | DU-145 prostate 80.4% | MALME-3M melanoma 74.5% | MDA-MB-231 breast 91.4% | RXF 393 renal 79% | SF-268 CNS 90.2% | SF-295 CNS 99.5% | SF-539 CNS 39.2% | UACC-257 melanoma 89.7%
active: HOP-92 NSCLC -1.88% | COLO 205 colon 2.39% | K-562 leukemia 1.79%

O=[N+]([O-])C1=C(c2ccccc2)SC=C(c2ccccc2)S1
inactive: NCI-H23 lung 79.3% | NCI-H226 lung 74% | HOP-62 NSCLC 74.1% | NCI-H460 lung 67.3% | HOP-92 NSCLC 65.9% | 786-0 renal 95.4% | COLO 205 colon 86.9% | DU-145 prostate 75.2% | K-562 leukemia 72.7% | MALME-3M melanoma 54.5% | MDA-MB-231 breast 69.3% | RXF 393 renal 54.2% | SF-268 CNS 97.9% | SF-295 CNS 93.7% | UACC-257 melanoma 51.3%

O=C(Nc1ccc(C(=O)O)c(O)c1)c1ccccc1
inactive: NCI-H23 lung 104% and 97.9% | NCI-H226 lung 101% | HOP-62 NSCLC 95.3% and 91.7% | NCI-H460 lung 109% | HOP-92 NSCLC 81.4% and 103% | 786-0 renal 109% and 97% | COLO 205 colon 102% and 130% | DU-145 prostate 108% and 126% | K-562 leukemia 101% and 102% | MALME-3M melanoma 88.5% and 92.3% | MDA-MB-231 breast 98.5% and 104% | RXF 393 renal 112% and 107% | SF-268 CNS 108% and 121% | SF-295 CNS 106% and 95.1% | SF-539 CNS 98% and 104% | UACC-257 melanoma 98.5% and 94.3%

CCCC1CCC(=C2C(=O)CCC2=O)O1 (stereo unspecified)
inactive: NCI-H23 lung 102% and 98.7% | NCI-H226 lung 102% and 108% | HOP-62 NSCLC 90.6% and 101% | NCI-H460 lung 101% and 113% | HOP-92 NSCLC 103% | A549/ATCC NSCLC 110% and 97.5% | 786-0 renal 105% and 92.9% | COLO 205 colon 100% and 99.2% | DU-145 prostate 102% and 92.3% | K-562 leukemia 145% and 121% | MALME-3M melanoma 103% and 101% | MDA-MB-231 breast 102% and 101% | RXF 393 renal 103% and 97.7% | SF-268 CNS 100% and 107% | SF-295 CNS 97.3% and 89.8% | SF-539 CNS 92.7% and 96.7% | UACC-257 melanoma 106% and 95.3%
